Reference: the supplement of paper PMC11732987, “Enantioselective OTUD7B fragment discovery through chemoproteomics screening and high-throughput optimisation” (Communications Chemistry, 2025)

Columns and labels:
Test in all cases: log2 ratio of Biotin-Ahx-Ub-VS probe labelling (fragment/DMSO); higher = less target engagement (more negative = stronger competition), active = hit call of the paper (q ≤ 0.05, log2 ratio ≤ -1)
Details in all cases: compound concentration: 200 uM; treatment time: 3 h
[1] = molecular target: USP9X (UniProt Q93008)
USP9X, sequence (Q93008 whole entry, the tested form may be a part): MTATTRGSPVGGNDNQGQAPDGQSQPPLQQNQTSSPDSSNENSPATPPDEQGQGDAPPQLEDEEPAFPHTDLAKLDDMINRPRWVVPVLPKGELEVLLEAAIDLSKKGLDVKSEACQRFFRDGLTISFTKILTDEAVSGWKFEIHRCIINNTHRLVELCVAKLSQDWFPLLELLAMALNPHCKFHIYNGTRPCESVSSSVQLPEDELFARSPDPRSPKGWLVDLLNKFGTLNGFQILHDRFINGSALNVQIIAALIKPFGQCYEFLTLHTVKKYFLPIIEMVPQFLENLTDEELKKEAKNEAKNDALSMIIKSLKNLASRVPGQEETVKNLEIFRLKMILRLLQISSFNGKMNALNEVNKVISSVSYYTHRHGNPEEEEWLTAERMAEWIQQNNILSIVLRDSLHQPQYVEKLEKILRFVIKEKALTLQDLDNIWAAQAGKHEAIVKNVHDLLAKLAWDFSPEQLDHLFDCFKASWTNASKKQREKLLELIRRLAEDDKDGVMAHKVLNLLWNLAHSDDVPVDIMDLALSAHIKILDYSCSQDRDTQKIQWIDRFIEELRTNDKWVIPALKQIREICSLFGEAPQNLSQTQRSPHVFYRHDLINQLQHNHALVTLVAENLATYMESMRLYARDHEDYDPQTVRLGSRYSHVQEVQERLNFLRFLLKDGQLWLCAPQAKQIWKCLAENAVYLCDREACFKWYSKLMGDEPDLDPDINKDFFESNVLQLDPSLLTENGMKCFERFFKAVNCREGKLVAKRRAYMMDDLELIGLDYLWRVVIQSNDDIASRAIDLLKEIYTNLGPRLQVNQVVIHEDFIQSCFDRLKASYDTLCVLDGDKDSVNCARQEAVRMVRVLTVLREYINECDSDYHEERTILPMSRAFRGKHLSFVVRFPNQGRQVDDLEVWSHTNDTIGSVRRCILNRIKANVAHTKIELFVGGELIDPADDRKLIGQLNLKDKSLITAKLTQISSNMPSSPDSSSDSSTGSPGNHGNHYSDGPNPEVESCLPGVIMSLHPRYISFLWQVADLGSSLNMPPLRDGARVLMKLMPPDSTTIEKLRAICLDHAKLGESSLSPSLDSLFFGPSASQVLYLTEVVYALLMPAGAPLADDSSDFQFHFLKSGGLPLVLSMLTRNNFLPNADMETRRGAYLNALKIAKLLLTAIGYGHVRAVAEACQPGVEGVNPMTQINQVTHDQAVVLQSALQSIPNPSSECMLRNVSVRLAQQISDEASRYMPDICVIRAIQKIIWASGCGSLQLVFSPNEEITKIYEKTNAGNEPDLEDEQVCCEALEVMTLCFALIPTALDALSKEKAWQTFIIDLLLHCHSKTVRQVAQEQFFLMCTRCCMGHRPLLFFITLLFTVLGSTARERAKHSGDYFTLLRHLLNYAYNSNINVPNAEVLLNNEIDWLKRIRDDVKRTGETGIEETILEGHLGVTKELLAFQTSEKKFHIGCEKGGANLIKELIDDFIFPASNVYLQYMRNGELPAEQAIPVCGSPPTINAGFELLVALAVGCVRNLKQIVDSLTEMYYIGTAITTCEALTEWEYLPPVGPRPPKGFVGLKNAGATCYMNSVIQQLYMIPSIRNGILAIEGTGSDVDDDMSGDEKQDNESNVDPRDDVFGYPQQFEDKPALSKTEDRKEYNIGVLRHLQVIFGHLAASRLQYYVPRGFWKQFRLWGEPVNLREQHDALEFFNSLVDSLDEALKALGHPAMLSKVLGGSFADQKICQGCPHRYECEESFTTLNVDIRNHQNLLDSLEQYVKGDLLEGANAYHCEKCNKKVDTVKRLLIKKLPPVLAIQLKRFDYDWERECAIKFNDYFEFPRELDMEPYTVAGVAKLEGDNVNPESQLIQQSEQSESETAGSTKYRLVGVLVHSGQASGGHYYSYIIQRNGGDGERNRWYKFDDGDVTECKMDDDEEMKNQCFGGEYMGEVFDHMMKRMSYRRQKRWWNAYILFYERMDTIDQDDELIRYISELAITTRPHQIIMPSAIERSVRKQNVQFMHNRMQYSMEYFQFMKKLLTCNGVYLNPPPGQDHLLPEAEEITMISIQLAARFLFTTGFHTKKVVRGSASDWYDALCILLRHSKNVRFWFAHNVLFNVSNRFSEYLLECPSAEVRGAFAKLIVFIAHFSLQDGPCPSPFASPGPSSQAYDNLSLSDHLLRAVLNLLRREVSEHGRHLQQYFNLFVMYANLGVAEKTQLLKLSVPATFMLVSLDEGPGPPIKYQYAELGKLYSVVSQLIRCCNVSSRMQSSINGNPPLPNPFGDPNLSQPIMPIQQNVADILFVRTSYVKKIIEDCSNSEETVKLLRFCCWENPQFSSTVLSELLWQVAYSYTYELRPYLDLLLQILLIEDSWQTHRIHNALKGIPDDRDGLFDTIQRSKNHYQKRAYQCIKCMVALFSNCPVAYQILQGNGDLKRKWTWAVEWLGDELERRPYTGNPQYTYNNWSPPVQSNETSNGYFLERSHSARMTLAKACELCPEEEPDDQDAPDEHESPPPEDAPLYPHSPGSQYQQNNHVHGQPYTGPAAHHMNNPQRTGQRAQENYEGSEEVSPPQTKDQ
In short: (§1)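 Using Biotin-Ahx-Ub-VS at 0.5 µM final for 1 h, DUBs were labelled in HEK293T lysate (495 µg per sample) that had first been treated in triplicate with fragment at 200 µM or vehicle for 3 h. NeutrAvidin enrichment, LysC and trypsin digestion and diaPASEF LC-MS/MS followed. Spectronaut label-free quantities were global-median-normalised. Values are average log2 fragment/vehicle ratios by unpaired t-test, using proteins with ≥2 unique peptides.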

[2] = molecular target: UniProt O00487
UniProt O00487, sequence (O00487 whole entry): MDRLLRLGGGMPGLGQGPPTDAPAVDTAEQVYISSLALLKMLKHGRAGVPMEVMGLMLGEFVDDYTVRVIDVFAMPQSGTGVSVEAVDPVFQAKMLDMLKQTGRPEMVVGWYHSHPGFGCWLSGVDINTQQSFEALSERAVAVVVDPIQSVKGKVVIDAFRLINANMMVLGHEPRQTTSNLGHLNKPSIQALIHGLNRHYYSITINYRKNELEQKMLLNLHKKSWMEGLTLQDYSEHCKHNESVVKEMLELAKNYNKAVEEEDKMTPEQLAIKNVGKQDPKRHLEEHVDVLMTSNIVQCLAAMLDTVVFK
In short: as §1

[3] = molecular target: UniProt O00507
In short: as §1

[4] = molecular target: UniProt P51784
UniProt P51784, sequence (P51784 whole entry): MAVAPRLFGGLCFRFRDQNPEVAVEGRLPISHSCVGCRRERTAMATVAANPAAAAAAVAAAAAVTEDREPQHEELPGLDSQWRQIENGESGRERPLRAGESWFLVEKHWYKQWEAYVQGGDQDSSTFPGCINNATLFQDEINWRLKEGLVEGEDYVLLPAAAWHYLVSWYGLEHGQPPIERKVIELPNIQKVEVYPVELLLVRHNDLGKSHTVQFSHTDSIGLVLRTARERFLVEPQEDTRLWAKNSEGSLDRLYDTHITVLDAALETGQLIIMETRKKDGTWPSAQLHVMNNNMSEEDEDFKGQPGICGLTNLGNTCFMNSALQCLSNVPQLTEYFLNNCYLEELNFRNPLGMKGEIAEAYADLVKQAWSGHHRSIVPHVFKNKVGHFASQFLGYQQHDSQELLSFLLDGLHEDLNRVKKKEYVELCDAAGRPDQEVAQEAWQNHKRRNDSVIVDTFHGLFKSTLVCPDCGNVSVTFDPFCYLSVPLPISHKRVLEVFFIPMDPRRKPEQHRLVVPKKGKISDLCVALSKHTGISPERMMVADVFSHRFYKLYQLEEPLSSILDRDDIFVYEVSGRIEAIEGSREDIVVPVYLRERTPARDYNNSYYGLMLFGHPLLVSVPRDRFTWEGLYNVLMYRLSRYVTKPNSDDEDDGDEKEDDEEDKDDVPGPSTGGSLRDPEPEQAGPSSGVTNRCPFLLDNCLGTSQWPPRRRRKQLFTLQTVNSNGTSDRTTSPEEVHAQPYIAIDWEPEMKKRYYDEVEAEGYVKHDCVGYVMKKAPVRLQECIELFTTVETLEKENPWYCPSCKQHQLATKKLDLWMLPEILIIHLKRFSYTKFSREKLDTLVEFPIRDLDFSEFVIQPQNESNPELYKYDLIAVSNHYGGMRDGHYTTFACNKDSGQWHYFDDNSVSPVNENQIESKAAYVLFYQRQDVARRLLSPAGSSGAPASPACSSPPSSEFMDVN
In short: as §1

[5] = molecular target: T1, UniProt Q5T2D3
T1 sequence (whole entry): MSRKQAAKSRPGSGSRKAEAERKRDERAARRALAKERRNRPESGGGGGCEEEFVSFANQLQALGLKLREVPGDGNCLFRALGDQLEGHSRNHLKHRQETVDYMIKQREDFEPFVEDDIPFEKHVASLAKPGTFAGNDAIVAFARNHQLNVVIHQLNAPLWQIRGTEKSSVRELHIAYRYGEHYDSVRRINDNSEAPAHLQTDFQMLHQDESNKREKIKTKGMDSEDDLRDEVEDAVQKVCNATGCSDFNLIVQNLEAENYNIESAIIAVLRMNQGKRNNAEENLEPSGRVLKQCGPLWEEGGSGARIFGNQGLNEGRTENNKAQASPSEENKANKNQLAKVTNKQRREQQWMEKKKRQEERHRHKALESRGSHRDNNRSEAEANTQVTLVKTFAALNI
In short: as §1

[6] = molecular target: T2, UniProt Q8TE49
T2 sequence (whole entry): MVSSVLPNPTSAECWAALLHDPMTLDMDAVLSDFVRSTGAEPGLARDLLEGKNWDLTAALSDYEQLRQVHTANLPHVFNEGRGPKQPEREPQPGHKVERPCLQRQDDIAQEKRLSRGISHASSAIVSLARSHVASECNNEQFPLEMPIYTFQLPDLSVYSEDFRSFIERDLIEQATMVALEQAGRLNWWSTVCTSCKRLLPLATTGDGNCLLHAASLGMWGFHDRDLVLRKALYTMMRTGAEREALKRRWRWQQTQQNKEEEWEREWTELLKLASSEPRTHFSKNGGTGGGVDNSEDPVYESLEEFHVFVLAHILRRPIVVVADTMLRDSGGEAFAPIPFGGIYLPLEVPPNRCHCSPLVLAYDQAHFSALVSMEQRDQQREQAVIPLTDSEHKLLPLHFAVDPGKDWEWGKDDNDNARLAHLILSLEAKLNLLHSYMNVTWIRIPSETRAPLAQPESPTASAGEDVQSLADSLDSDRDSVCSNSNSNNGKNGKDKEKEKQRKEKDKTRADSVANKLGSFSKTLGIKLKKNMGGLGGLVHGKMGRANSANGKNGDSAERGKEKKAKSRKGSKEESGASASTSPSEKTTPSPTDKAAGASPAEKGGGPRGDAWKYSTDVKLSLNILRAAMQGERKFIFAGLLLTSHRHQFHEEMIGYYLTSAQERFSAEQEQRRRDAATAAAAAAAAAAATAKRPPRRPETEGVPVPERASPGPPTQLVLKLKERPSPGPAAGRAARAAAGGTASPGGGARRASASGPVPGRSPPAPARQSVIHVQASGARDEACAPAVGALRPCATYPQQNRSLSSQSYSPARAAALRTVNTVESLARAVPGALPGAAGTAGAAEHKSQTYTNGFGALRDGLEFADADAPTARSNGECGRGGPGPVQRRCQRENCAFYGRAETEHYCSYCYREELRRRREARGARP
In short: as §1

[7] = molecular target: T3, UniProt Q9P2H5
T3 sequence (whole entry): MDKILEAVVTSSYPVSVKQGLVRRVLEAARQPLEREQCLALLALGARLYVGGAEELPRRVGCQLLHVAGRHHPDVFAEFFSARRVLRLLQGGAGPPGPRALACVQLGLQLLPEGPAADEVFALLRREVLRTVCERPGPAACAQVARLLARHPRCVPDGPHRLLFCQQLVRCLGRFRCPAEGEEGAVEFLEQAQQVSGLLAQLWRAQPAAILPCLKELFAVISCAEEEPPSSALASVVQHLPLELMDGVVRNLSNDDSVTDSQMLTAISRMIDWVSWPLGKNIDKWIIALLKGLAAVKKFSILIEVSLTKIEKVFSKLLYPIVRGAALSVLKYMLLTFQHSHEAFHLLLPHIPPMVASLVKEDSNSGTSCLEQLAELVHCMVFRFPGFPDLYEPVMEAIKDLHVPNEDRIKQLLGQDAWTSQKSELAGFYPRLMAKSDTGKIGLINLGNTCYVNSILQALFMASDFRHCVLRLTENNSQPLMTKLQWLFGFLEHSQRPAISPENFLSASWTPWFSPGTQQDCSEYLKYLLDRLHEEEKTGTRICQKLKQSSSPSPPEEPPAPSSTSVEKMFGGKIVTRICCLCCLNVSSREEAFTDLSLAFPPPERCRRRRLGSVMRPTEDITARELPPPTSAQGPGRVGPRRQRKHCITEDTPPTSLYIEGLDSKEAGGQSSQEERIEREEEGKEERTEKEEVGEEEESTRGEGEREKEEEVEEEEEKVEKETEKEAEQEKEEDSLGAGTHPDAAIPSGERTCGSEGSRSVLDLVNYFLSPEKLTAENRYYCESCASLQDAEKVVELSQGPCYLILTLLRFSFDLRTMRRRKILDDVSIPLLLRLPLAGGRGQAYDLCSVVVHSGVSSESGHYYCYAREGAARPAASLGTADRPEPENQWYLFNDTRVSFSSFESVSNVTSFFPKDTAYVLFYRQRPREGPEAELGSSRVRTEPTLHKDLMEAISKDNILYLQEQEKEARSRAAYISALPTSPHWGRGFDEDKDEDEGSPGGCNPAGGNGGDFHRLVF
In short: as §1

[8] = molecular target: T4, UniProt Q9UGI0
T4 sequence (whole entry): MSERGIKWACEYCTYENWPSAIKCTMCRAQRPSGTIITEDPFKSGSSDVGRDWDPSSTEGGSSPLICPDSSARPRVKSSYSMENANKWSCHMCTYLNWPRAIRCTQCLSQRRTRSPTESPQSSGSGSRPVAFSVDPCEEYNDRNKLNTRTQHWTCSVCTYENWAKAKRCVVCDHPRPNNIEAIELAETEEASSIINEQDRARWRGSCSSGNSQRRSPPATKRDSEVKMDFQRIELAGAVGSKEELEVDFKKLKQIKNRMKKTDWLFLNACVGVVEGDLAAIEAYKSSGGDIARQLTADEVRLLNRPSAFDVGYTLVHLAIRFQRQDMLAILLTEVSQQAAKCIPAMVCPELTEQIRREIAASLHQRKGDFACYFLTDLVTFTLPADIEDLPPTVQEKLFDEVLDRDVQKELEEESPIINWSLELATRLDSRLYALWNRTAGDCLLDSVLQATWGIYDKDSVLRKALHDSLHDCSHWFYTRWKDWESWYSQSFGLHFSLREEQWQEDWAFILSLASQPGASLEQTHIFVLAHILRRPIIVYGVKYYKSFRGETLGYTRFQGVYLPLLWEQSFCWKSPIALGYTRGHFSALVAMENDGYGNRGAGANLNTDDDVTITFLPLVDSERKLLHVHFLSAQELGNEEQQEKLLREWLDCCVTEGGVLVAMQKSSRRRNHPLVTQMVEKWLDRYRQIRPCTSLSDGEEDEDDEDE
In short: as §1

[9] = molecular target: T5, YOD1 (UniProt Q5VVQ6)
T5 sequence (whole entry): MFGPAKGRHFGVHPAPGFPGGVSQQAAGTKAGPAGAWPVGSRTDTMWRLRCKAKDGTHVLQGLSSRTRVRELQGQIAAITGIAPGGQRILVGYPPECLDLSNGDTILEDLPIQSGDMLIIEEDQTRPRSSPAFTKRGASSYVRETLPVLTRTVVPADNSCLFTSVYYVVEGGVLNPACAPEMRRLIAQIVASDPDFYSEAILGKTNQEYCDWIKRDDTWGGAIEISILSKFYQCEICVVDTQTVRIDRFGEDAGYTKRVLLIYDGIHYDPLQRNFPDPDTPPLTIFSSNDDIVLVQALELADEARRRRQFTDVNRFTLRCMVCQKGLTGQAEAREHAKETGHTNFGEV
In short: as §1

Measured: log2 ratio of Biotin-Ahx-Ub-VS probe labelling

O=C(CCl)Nc1cccc(C(=O)N2CCSCC2)c1
inactive: [1] -0.091 | [2] 0.0356 | [3] -0.587 | [4] -0.172 | [5] -0.17 | [6] -0.399 | [7] 0.0593 | [8] -0.309 | [9] -0.58
